Measurements: ChEMBL document CHEMBL4513135, “CO-ADD screening of IQOG CSIS (Spain) compounds”
Where “and” joins values, the source holds several entries; their conditions need not be identical. Identical values can stand only once. Results with a measured potency or affinity are listed apart.

What was measured:
Klebsiella pneumoniae = settings: Concentration 32 ug.mL-1; ASSAY_TEST Inhibition of Bacterial Growth; detection method Absorption (OD600); MEDIA CAMHB; plate type 384well; NBS; CORNING #3640; time 18 hr, 32 ug/mL
Cryptococcus neoformans = settings: Concentration 32 ug.mL-1; ASSAY_TEST Inhibition of Fungal Growth; detection method Resazurin; Absorption (OD600-OD570); plate type 384well; NBS; CORNING #3640; 32 ug/mL

C#CCN1CCc2nc(N)c(C#N)c(-c3ccccc3)c2C1
Inhibition (Klebsiella pneumoniae): 13.26% and 8.28%
Inhibition (Cryptococcus neoformans): -44.69% and -39.47%
